This note sets out measurements from PubChem BioAssay (NCI).

About 83,000 compounds went through this panel and 20% of them were active in at least one assay; those are over-represented in the sample as a whole.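 Cell lines were cultured in 96-well plates, exposed to a single compound concentration, and assessed for percent growth 48 hours later.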 Unmarked numbers belong to inactive results. Calls of active or inactive are those of the source. Rule for the calls: active = growth percent below 10; inactive = the rest.

Among the test systems are SR leukemia; RPMI-8226 leukemia; OVCAR-8 ovarian; OVCAR-5 ovarian; OVCAR-4 ovarian; SK-OV-3 ovarian; IGROV1 ovarian; OVCAR-3 ovarian; HS 578T breast; NCI/ADR-RES ovarian; T-47D breast; MDA-MB-435 melanoma; SW-620 colon; MCF7 breast; HCT-116 colon; HCC-2998 colon; KM12 colon; BT-549 breast.
Common to all, as to experiment: NCI-60 one-dose screen, 48 h (100 = growth as untreated, 0 = no growth, -100 = all killed)
Common to all, as to settings: 10 µM unless noted

On to `COc1cccc(-c2nn(-c3ccccc3)cc2-c2ccnc(NCCCNS(=O)(=O)c3ccc(Cl)cc3)c2)c1`, for which the growth was 7.26% (active) in the assay with SR leukemia; 26.6% in the assay on RPMI-8226 leukemia; 37.3% with OVCAR-8 ovarian; 75.3% in the assay with OVCAR-5 ovarian; 42.8% in the assay on OVCAR-4 ovarian; 60.5% in the assay with SK-OV-3 ovarian. Further, the growth in the assay on IGROV1 ovarian was 41.4%; in the assay on OVCAR-3 ovarian it was 54%; in the assay on HS 578T breast it was 49.9%; with NCI/ADR-RES ovarian, 35.6%; in the assay with T-47D breast, 14.2%; in the assay with MDA-MB-435 melanoma, 42.9%. The growth in the assay with SW-620 colon was 62.6%; with MCF7 breast, 24.3%; in the assay on HCT-116 colon, 31.1%; in the assay on HCC-2998 colon, 33.5%; with KM12 colon, 38.9%.

`COC(=O)[C@]12CC[C@@H](C)[C@H](C)[C@@H]1C1=CC[C@@H]3[C@@]4(C)C[C@@H](OC(C)=O)[C@H](O)[C@@](C)(COC(C)=O)[C@@H]4[C@H](O)C[C@@]3(C)[C@]1(C)CC2`: the growth in the assay on SR leukemia was -17.7% (active); with RPMI-8226 leukemia it was -23.7% (active); in the assay with OVCAR-8 ovarian it was -53.7% (active); with OVCAR-5 ovarian, -75.8% (active); with OVCAR-4 ovarian, -70.3% (active); in the assay with SK-OV-3 ovarian, -81.5% (active). For the same molecule, the growth is -61.3% (active) with IGROV1 ovarian; -79.4% (active) with OVCAR-3 ovarian; -28.4% (active) in the assay on HS 578T breast; -66.3% (active) in the assay on T-47D breast; -85.8% (active) in the assay with BT-549 breast; -81.7% (active) in the assay with MDA-MB-435 melanoma. The growth in the assay on SW-620 colon is -80.9% (active); in the assay with MCF7 breast, -78.7% (active); in the assay with HCT-116 colon, -69.5% (active); in the assay with HCC-2998 colon it was -89.7% (active); in the assay with KM12 colon, -75.4% (active).

For the molecule `COCCNC1=C(Cl)C(=O)c2ccccc2C1=O`, the growth in the assay with SR leukemia is 105%; with RPMI-8226 leukemia, 90.4%; in the assay with OVCAR-8 ovarian, 89.5%; with OVCAR-5 ovarian, 107%; in the assay with OVCAR-4 ovarian it was 93.6%; in the assay with SK-OV-3 ovarian it was 116%. The growth was 126% with IGROV1 ovarian; 116% with OVCAR-3 ovarian; 105% in the assay with HS 578T breast; 95.3% with NCI/ADR-RES ovarian; 98.8% in the assay with T-47D breast; 24.5% with MDA-MB-435 melanoma. In addition, the growth in the assay on MCF7 breast is 81.3%; with HCT-116 colon it was 86.8%; in the assay on HCC-2998 colon, 95%; in the assay on KM12 colon it was 83.3%.

In the case of `Cc1cc2nc3c4cc(N)ccc4n(CCN(C)C)c3nc2cc1C`, the growth was -0.184% (active) with SR leukemia; -7.46% (active) with RPMI-8226 leukemia; 13.7% in the assay with OVCAR-8 ovarian; 18.5% with OVCAR-5 ovarian; 14.6% in the assay on OVCAR-4 ovarian; 18.4% in the assay with SK-OV-3 ovarian. In addition, the growth in the assay on IGROV1 ovarian was 3.64% (active); in the assay on OVCAR-3 ovarian it was 22.3%; in the assay on HS 578T breast, 41.8%; in the assay on T-47D breast, 16.1%; in the assay with BT-549 breast, 45%; in the assay with MDA-MB-435 melanoma, 14.6%. In addition, the growth in the assay with SW-620 colon is 7.31% (active); in the assay with MCF7 breast it was -19.6% (active); with HCT-116 colon, 5.51% (active); with HCC-2998 colon it was 17%; with KM12 colon, 17.4%.

Consider `C=C(C)[C@@H]1CC[C@]2(C)CC[C@]3(C)[C@H](CC[C@@H]4[C@@]5(C)CCCNC(C)(C)[C@@H]5CC[C@]43C)[C@@H]12`, for which the growth with SR leukemia was 1.2% (active); in the assay with RPMI-8226 leukemia, 30.1%; in the assay with OVCAR-8 ovarian, 84.1%; in the assay on OVCAR-5 ovarian, 107%; in the assay on OVCAR-4 ovarian, 94.5%; in the assay on SK-OV-3 ovarian, 113%. The growth was 94% in the assay with IGROV1 ovarian; 76.2% with OVCAR-3 ovarian; 101% in the assay with HS 578T breast; 97.3% in the assay on NCI/ADR-RES ovarian; 76% in the assay with T-47D breast; 84.6% with MDA-MB-435 melanoma. Further, the growth is 2.47% (active) in the assay with SW-620 colon, 33.3% in the assay with MCF7 breast, 5.39% (active) in the assay with HCT-116 colon and 66.8% in the assay with KM12 colon.

Take `Cc1cc(N(CCCNc2ccnc3cc(Cl)ccc23)Cc2ccco2)nc(Cl)n1`: the growth in the assay with SR leukemia is 21.7%; in the assay on RPMI-8226 leukemia, 18.6%; with OVCAR-8 ovarian, 41.2%; with OVCAR-5 ovarian it was 69.3%; in the assay on OVCAR-4 ovarian, 54.1%; in the assay with SK-OV-3 ovarian it was 58.7%. The growth is 51.8% with IGROV1 ovarian; 66.1% in the assay on OVCAR-3 ovarian; 75.4% with HS 578T breast; 45.7% with NCI/ADR-RES ovarian; 21.8% with T-47D breast; 72.2% with MDA-MB-435 melanoma. The growth in the assay on SW-620 colon is 66.2%; in the assay on MCF7 breast, 42.4%; in the assay on HCT-116 colon, 28.2%; in the assay with HCC-2998 colon, 75.2%; in the assay on KM12 colon, 65.7%.

For the molecule `COc1ccc(/C=C(\C#N)c2cc3ccccc3n2S(C)(=O)=O)cc1`, the growth is 53.1% in the assay with SR leukemia; 79.1% with RPMI-8226 leukemia; 95.9% in the assay on OVCAR-8 ovarian; 99.3% in the assay with OVCAR-5 ovarian; 93.4% in the assay on OVCAR-4 ovarian; 112% with SK-OV-3 ovarian. The growth with IGROV1 ovarian is 74%; with OVCAR-3 ovarian, 94.8%; in the assay on HS 578T breast, 95.6%; in the assay on T-47D breast it was 96.2%; in the assay on BT-549 breast, 86%; in the assay on MDA-MB-435 melanoma it was 6.05% (active). Also, the growth is 70.1% in the assay with SW-620 colon; 66.8% in the assay with MCF7 breast; 82.9% in the assay with HCT-116 colon; 94% in the assay on HCC-2998 colon; 69% in the assay with KM12 colon.

On to `Cc1cc(C=O)c(C)c2c1[nH]c1ccccc12`, for which the growth in the assay with SR leukemia is 85.5%; in the assay on RPMI-8226 leukemia it was 93.9%; in the assay on OVCAR-8 ovarian, 93%; in the assay with OVCAR-5 ovarian it was 62.4%; in the assay on OVCAR-4 ovarian, 87.8%; with SK-OV-3 ovarian it was 106%. The growth in the assay on IGROV1 ovarian is 97.6%; in the assay on OVCAR-3 ovarian, 108%; with HS 578T breast, 107%; in the assay with NCI/ADR-RES ovarian, 94.2%; in the assay with T-47D breast, 101%; in the assay with MDA-MB-435 melanoma, 116%. For the same molecule, the growth with SW-620 colon was 101%; in the assay on MCF7 breast it was 85.4%; in the assay with HCT-116 colon it was 90.5%; in the assay with HCC-2998 colon, 106%; in the assay with KM12 colon, 108%.

For `COc1ccc(C2c3ccccc3NC(=O)N2C2CCN(C)CC2)c(OC)c1` (stereo unspecified), the growth was 41.4% in the assay with SR leukemia; 113% in the assay on RPMI-8226 leukemia; 104% with OVCAR-8 ovarian; 88.4% in the assay with OVCAR-5 ovarian; 105% in the assay with OVCAR-4 ovarian; 101% in the assay on SK-OV-3 ovarian. The growth in the assay on IGROV1 ovarian is 94.3%; with OVCAR-3 ovarian it was 110%; with HS 578T breast it was 92%; with NCI/ADR-RES ovarian, 103%; in the assay with T-47D breast, 100%; in the assay with MDA-MB-435 melanoma it was 72%. For the same molecule, the growth in the assay with SW-620 colon was 101%; with MCF7 breast, 78.1%; in the assay with HCT-116 colon it was 107%; in the assay on HCC-2998 colon, 105%; with KM12 colon it was 99.6%.
